PubChem BioAssay AID588689 (Southern Research Specialized Biocontainment Screening …, 2011)
Values joined by “and” are separate entries in the source; they are usually repeats but may differ in a detail not shown here. Equal values may be shown once. In all, about 340,000 compounds went through this assay and about 1,000 (0.29%) were called active. Rule as the data show it: inconclusive = inhibition above about 29% without an active follow-up result; inactive = below that. These entries were drawn from the full list. Entries with a potency or affinity are not part of this list.

Molecular target: Genome polyprotein (Dengue virus type 2 (strain 16681-PDK53)) (UniProt P29991)
Test: Dengue-2 NS5 methyltransferase inhibitors, primary screen, biochemical, confirmation dose response (AID 588689)
Conditions: Dengue-2 NS5 methyltransferase capping enzyme assay, at 25 µM, stronger effect = higher value
[1] = measured here: pilot screen replicate inhibition

SMILES | inhibition | inhibition [1] [%]
O=C(C[n+]1ccn(CCCNP2(=O)C=C(c3ccccc3)OC(c3ccccc3)=C2)c1)c1cccs1 | 6.89% (inactive) | –
Cc1cccc(COCC(Cc2ccccc2)N2CCN(C(=O)c3cccc(C)c3)CCC2=O)c1 (configuration not stated) | -1.6% (inactive) | –
COc1ccc(-c2noc(CCC(=O)N3CCN(c4ccccc4C)CC3)n2)cc1 | -3.97% (inactive) | -0.01
COc1cccc2c1-c1c(O)cccc1C2=O | 9.88% (inactive) | 6.38
O=C(O)c1cc(O)c2c(c1)C(=O)c1cccc(O)c1C2=O | 5.97% (inactive) | –
Nc1ncn(C(=S)Nc2ccccc2)n1 | 5.4% (inactive) | –
COc1cccc(-c2nnc(Nc3nc4c(F)cccc4s3)o2)c1 | 3.39% (inactive) | –
COc1cc(OC)cc(-c2nnc(Nc3nc4c(F)cccc4s3)o2)c1 | 0% (inactive) | –
Cc1nc2cc(N3CCOCC3)c(NC(=O)C3CC3)cc2c(=O)n1Cc1ccccc1 | 0% (inactive) | –
O=S1(=O)N=C(SCCO)c2ccccc21 | 1.39% (inactive) | –
O=C(CSC1=NS(=O)(=O)c2ccccc21)Nc1ccccc1 | 25.7% (inactive) | –
COc1cccc(CNS(=O)(=O)c2cc3c4c(c2)CCN4C(=O)CC3)c1 | -2.16% (inactive) | –
CNC(=S)Nc1cc(C)ccc1OC(F)F | -3.09% (inactive) | –
COC(=O)c1c(-c2ccc(C(C)(C)C)cc2)csc1NC(=O)C1C2CCC(O2)C1C(=O)O (configuration not stated) | 10.8% (inactive) | –
CCOC(=O)c1c(NC(=O)C2C3CCC(O3)C2C(=O)O)sc(C)c1-c1ccc(C)cc1 (configuration not stated) | 16.7% (inactive) | –
CCOC(=O)c1c(NC(=O)C2C3CCC(O3)C2C(=O)O)sc2c1CCCC2 (configuration not stated) | -0.74% (inactive) | –
CCOC(=O)c1c(-c2cccc3ccccc23)csc1NC(=O)C1C2CCC(O2)C1C(=O)O (configuration not stated) | 2.56% (inactive) | –
O=C(Nc1nc2n(n1)C(c1ccc(F)cc1)CC(c1ccccc1)N2)c1ccco1 (configuration not stated) | -3.83% (inactive) | –
Cc1ccc2c(ccc[n+]2CC(=O)c2ccccc2)c1 | -3.89% (inactive) | –
O=C(C1CCN(S(=O)(=O)c2ccccc2)CC1)N1CCN(c2ccccc2F)CC1 | -3.69% (inactive) | –
COc1cc(OC)c(N2CC(C(=O)NCCC3=CCCCC3)CC2=O)cc1Cl (configuration not stated) | -2.95% (inactive) | –
O=C(O)c1cc(N=Nc2c(O)ccc3ccccc23)cc(C(=O)O)c1 | 20.4% (inactive) | –
O=C(O)c1cc2ccccc2c(N=Nc2cccnc2)c1O | 0.81% (inactive) | –
CN(Cc1ccccc1)S(=O)(=O)c1ccc(Cl)c(C(=O)N2CCC(C(N)=O)CC2)c1 | 4.28% (inactive) | –

SMILES | inhibition | inhibition [1] [%]
Cc1cccc(Cc2nnc(CCC(=O)N(C)CCc3ccccc3)o2)c1 | 10.8% (inactive) | –
CN(C)C(=O)Cn1cc(S(=O)(=O)Cc2ccccc2)c2ccccc21 | -2.66% (inactive) | –
CCCCNC(=O)c1sc(=S)n2c1[nH]c(=O)c1ccccc12 | 10.2% (inactive) | –
O=C(NCc1ccco1)c1sc(=S)n2c1[nH]c(=O)c1ccccc12 | 0% (inactive) | –
Nc1cc(S(=O)(=O)O)cc2ccc(S(=O)(=O)O)cc12 | 7.17% (inactive) | –
Cc1ccc(S(=O)(=O)c2cc(Nc3ccccc3)ccc2O)cc1 | 8.82% (inactive) | –
O=S(=O)(O)c1cccc(N=Nc2c(O)ccc3ccccc23)c1 | 1.57% (inactive) | –
Nc1ccc(C(=O)Nc2ccc3c(O)cc(S(=O)(=O)O)cc3c2)cc1 | 4.28% (inactive) | –
CC(=O)Nc1ccc2c(O)cc(S(=O)(=O)O)cc2c1 | -7.72% (inactive) | –
CN(C)c1ccc2cc(S(=O)(=O)O)cc(O)c2c1 | 81.6% (inactive) | –
Nc1ccc(Nc2ccccc2)c(S(=O)(=O)O)c1 | 54.5% (inactive) | –
O=S(=O)(O)c1cc(O)c2ccc(Nc3ccccc3)cc2c1 | 8.94% (inactive) | –
CN(C)/C=C1\NC(=S)N(c2ccc(Cl)cc2)C1=O | -20.4% (inactive) | –
Cc1ccc(S(=O)(=O)N2CCN(Cc3csc(C)n3)CC2)cc1 | 2.27% (inactive) | –
CC(C)CN(C(=O)COC(=O)CSc1ccc(Br)cc1)C1CCS(=O)(=O)C1 (configuration not stated) | -3.62% (inactive) | –
COc1cc(C=O)ccc1OCCOCCOc1ccc(Cl)cc1Cl | -6.82% (inactive) | –
Nc1cccc2cc(S(=O)(=O)O)ccc12 | 13.9% (inactive) | –
Nc1cccc2c(O)cccc12 | 6.13% (inactive) | –
O=C1c2ccccc2-c2n[nH]c(=O)c3ccc(N4CCCCC4)c1c23 | -9.35% (inactive) | –
O=C1c2ccccc2-c2nccnc21 | 1.62% (inactive) | –
C=CCNC(=S)N/N=C/c1ccccc1OCCOc1ccccc1 | 2.29% (inactive) | –
CCN(CC)C(=O)CCSc1nnc(-c2ccncc2)o1 | -3.83% (inactive) | –
Cc1ccc(OCC(=O)N[C@@H](C)c2nnc3ccccn23)cc1C | -6.18% (inactive) | –
O=C(COC(=O)c1cccc(F)c1)Nc1cccc(S(=O)(=O)N2CCOCC2)c1 | -5.49% (inactive) | –

SMILES | inhibition | inhibition [1] [%]
COc1ccc(NC(=O)C2CCC(CNc3c(N4CCC(C)CC4)c(=O)c3=O)CC2)cc1OC (configuration not stated) | -6.26% (inactive) and 8.76% (inactive) | –
O=C(NNc1ccccc1)c1ccccc1 | -0.81% (inactive) | –
COc1ccc(C(=O)NNc2ccccc2)cc1 | 4.46% (inactive) | –
Cn1c(=O)[nH]c(=O)c2c1nc(N1CCOCC1)n2CCN1CCOCC1 | 1.62% (inactive) | –
COc1ccc(-c2csc(NC(=O)c3ccccc3F)c2C(=O)O)cc1 | 11.1% (inactive) | –
Cc1ccccc1C(=O)Nc1scc(-c2ccc(Br)cc2)c1C(=O)O | 22.5% (inactive) | –
COc1cc(C(=O)Nc2scc(-c3ccc(C)cc3)c2C(=O)O)cc(OC)c1OC | 3.47% (inactive) | –
COc1cc(C(=O)Nc2scc(-c3ccccc3)c2C(=O)O)cc(OC)c1OC | 14.7% (inactive) | –
O=C(Nc1scc(-c2cccs2)c1C(=O)O)c1cccs1 | 22.9% (inactive) | –
COc1ccc(-c2csc(NC(=O)c3cccs3)c2C(=O)O)cc1OC | -3.65% (inactive) | –
Cc1ccc(Cn2ccc(NC(=O)c3cc(-c4ccc(Cl)cc4)on3)n2)cc1 | -1.39% (inactive) | –
Oc1ccccc1C1OCC2(CO1)COC(c1ccccc1O)OC2 (configuration not stated) | 1.95% (inactive) | –
COc1cccc(-c2c(-c3cc(OC)cc(OC)c3)n(C)c3ccc(-c4ccc(OC)nc4)cc23)c1 | 2.45% (inactive) | –
COC(=O)[C@@H](NC(=O)/C=C/c1ccc(OC)cc1)C(C)C | -9.35% (inactive) | –
COc1ccc(NC(=O)N(C)C[C@@H]2OCc3cn(nn3)CCCC(=O)N([C@H](C)CO)C[C@H]2C)cc1 | -1.7% (inactive) | –
COc1ccccc1CNC(=O)CN(CCc1ccccc1)S(C)(=O)=O | -7.36% (inactive) | –
COc1ccc(NS(=O)(=O)c2cc(NC(=O)c3sccc3C)ccc2N2CCOCC2)cc1 | 0.57% (inactive) | –
CC(=O)c1ccc(N2CCN(S(=O)(=O)c3c(C(=O)N4CCCCC4)c(C)n(C)c3C)CC2)cc1 | -2.71% (inactive) | –
Fc1cccc(Cl)c1CN1CCN(c2nc3ccccc3s2)CC1 | -4.55% (inactive) | –
COc1ccc(O)c(/C=N/c2nc3ccccc3n2C)c1 | 3.47% (inactive) | –
CCn1c(/C=N/c2nc3ccccc3n2C)nc2ccccc21 | -0.7% (inactive) | –
Cc1csc2c(=O)n3c(nc12)CCCCC3 | -3.21% (inactive) | –
Cc1ccc(Sc2ccc(/C=C3/C(=O)NN(c4ccccc4)C3=O)o2)cc1 | -2.65% (inactive) | –
CCN1C(=O)N/C(=C/c2ccc(Sc3ccc(C)cc3)o2)C1=O | -2.74% (inactive) | –

SMILES | inhibition | inhibition [1] [%]
O=C(COC(=O)/C=C/c1ccco1)NC1CCCCC1 | -4.04% (inactive) | –
CC(=O)Nc1ccc(C(=O)CSc2nnc(-c3ccccc3F)n2CCc2ccccc2)cc1 | -4.64% (inactive) | –
C[C@@H](C[C@@H](O)[C@H](O)C(C)(C)O)[C@@H]1CC[C@]2(C)C3=CC[C@H]4C(C)(C)C(=O)CC[C@]4(C)[C@H]3CC[C@@]12C | -3.21% (inactive) | –
O=C(COC(=O)c1cc(Br)ccc1O)NNC(=O)c1cccs1 | 0% (inactive) | –
Nc1nc(SCc2ccccc2)c2[nH]cnc2n1 | -9.52% (inactive) | –
CNc1ncnc(Sc2nc(N)nc3nc[nH]c23)c1[N+](=O)[O-] | -30.9% (inactive) | –
CC(C)C(NS(=O)(=O)c1cccc(C(F)(F)F)c1)C(=O)N1CCc2ccccc2C1 (configuration not stated) | -4.98% (inactive) | –
CCn1c(SCC(=O)NNC(=O)c2ccc(C)cc2)nnc1C(C)C | 7.12% (inactive) | –
Nc1ccc(N2CCCCC2)cc1N1CCCCC1 | 25.7% (inactive) | –
Nc1ccc(N2CCOCC2)c2nonc12 | 45.2% (inactive) | –
O=C1C2CCCN2C(=S)N1c1ccccc1 (configuration not stated) | -3.27% (inactive) | –
COc1ccccc1-c1cc(N)n[nH]1 | 2.4% (inactive) | –
CC1=CN2C(=N)/C(=C/c3ccc([N+](=O)[O-])o3)C(=O)N=C2S1 | -58.2% (inactive) | –
Cc1cc(C)cc(N=Cc2ccc([N+](=O)[O-])s2)c1 | 4.37% (inactive) | –
Cc1ccc(/C=C2\C(=O)NC(=O)N2C)o1 | 23.3% (inactive) | –
COc1cccc(N2C(=O)/C(=C\c3cccs3)NC2=S)c1 | -5.28% (inactive) | –
COc1cccc(NCc2ccc([N+](=O)[O-])s2)c1 | -8.01% (inactive) | –
CC1CC(C)CN(C(=O)/C=C/c2ccc([N+](=O)[O-])s2)C1 (configuration not stated) | -5.44% (inactive) | –
COc1ccc(N2C(=O)NC(=O)C2=O)cc1 | -2.2% (inactive) | –
COc1ccc(NC(C)C(=O)N/N=C/c2ccc([N+](=O)[O-])s2)cc1 (configuration not stated) | -5.18% (inactive) | –
Cc1cc(-c2ccc(S(=O)(=O)NCc3ccc(F)cc3)cc2)on1 | -4.39% (inactive) | –
O=C(Cc1ccc(Br)cc1)N/N=C/c1cccnc1 | 1.95% (inactive) | –
CCOC(=O)Cc1csc(SC(C)C(=O)Nc2ccc(NC(C)=O)cc2)n1 (configuration not stated) | -3.63% (inactive) | –
